Bioassay records (PubChem BioAssay)
a7 integrin act = integrin-mediated muscular dystrophy alleviation activation; AID 624291; alpha7betagal myoblasts, beta-gal FDG fluorescence, 48 h; Potency, µM (highest dose often 38.3 µM), hits mostly activators; 0.064% of 350,000 active; also: nearly all actives have a fitted effect of over 60% in size
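alpha7betagal+/- myoblasts (passage 13, 250/well) treated 48 h at 37C with compounds at 1:260 dilution of DMSO stock. Lysed, then beta-galactosidase activity read as FDG fluorescence (ex 480/em 540) after 30 min, with pre-read for autofluorescence.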
Gal4-VP16 FLuc = inhibits Gal4-VP16 luciferase reporter, ROR gamma counter-screen. Potency, µM (titrated, usually from 53.6 µM), usual class: inhibitors. Drosophila S2 Gal4-VP16 UAS-luciferase, luminescence, 20 h. AID 2546. 3.5% of 310,000 active;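 also: Gal4-VP16 expression switched on by copper sulfate through the metallothionein promoter; nearly all actives have a fitted effect of over 50% in size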
uPA generation = inhibitors of cell surface uPA generation; cell surface uPA generation assay, qHTS; Potency, µM (doses to about 38.3 µM), most hits filed as inhibitors; 0.31% of 330,000 active; active = well fitted inhibition curve with a large enough effect; inconclusive = small, poorly fitted or top-dose-only effect; inactive = no such curve, though single readings can be large or run the other way; tested in mouse RAW 264.7 cells; also: nearly all actives have a fitted effect of over 55% in size
RORgamma inh = blocks mouse ROR gamma transcriptional activity | Drosophila S2 Gal4-RORgamma UAS-luciferase reporter, 20 h | 5.4% of 310,000 active | Potency, µM (highest dose often 53.6 µM), hits mostly inhibitors | P51450; also: nearly all actives have a fitted effect of over 60% in size
Target sequence (P51450 whole entry, looked up, the tested form may be a part): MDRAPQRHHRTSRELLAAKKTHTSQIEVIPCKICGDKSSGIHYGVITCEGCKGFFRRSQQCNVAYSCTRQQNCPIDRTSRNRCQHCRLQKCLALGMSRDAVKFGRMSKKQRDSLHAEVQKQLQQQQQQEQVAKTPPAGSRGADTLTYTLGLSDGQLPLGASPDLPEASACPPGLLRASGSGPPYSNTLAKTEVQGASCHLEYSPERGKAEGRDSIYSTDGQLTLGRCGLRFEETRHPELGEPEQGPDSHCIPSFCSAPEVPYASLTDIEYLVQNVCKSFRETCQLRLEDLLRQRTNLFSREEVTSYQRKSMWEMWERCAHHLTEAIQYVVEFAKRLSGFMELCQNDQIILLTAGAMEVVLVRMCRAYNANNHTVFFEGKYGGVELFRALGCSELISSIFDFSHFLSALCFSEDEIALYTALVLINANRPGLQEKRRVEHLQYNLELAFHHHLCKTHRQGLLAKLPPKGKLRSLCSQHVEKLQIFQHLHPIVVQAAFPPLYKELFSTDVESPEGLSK
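Using a luciferase readout, inhibitors were identified by reduced reporter activity in Drosophila cells coexpressing a copper-inducible Gal4–ROR gamma fusion and UAS-driven Photinus luciferase, incubated 20 hr after 700 uM copper sulfate.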
Mito fusion act = blocks mitochondrial division or promotes mitochondrial fusion | S. cerevisiae fusion-defective mutant growth rescue, CellTiterGlo 48 h | Potency, µM (top dose mostly 46.1 µM), actives largely listed as activators | 0.23% of 320,000 active | AID 485298; also: nearly all actives have a fitted effect of over 45% in size
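Growth-rescue viability read-out: after 48 h at the non-permissive 37C in glycerol/ethanol YPEG, yeast mitochondrial fusion mutants are measured by CellTiterGlo luminescence; compounds (23 nl pinned per well) restoring growth score as division inhibitors or fusion activators.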
BCR signal inh = blocks chronic active B-cell receptor signaling; ABC-DLBCL IkBa-CBG/CBR reporter, luminescence ratio, 4 h; Potency, µM (highest dose often 46.1 µM), usual class: inhibitors; 0.05% of 340,000 active; AID 493014; active = well fitted inhibition curve with a large enough effect in the signal ratio, with a control signal flat, not every such curve was filed as active; inconclusive = small, poorly fitted or top-dose-only effect, or effect the other way, or a change in a side signal; the % refers to the signal ratio
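Doxycycline induced both beetle luciferases in TMD8 lymphoma cells; IKK-driven degradation limits the IkappaBalpha-fused green signal, while red luminescence normalises for cell number and nonspecific effects. Compounds tested up to 46 uM, 4 hrs.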
Of the large screens only hits and unclear results are named; the others gave an inactive call; ! = not active in a repeat. Rows were chosen to be rich in hits. Some 5.5% of all compounds tested hit in one or more screens of this group. Unless noted, calls follow the shape of the dose curve; as a rule, active = well fitted curve in the direction sought with a large enough effect; inconclusive = small, poorly fitted or top-dose-only effect, or another doubt; inactive = no such curve, though single readings can be large; an effect the other way counts as inactive or inconclusive.

COc1ccc(CNc2ncnc3cc(OC)c(OC)cc23)cc1	RORgamma inh inconclusive
COC(=O)c1cc2ccc(OC)cc2c2cc(OC)c(OC)cc12	none (no result: Gal4-VP16 FLuc, RORgamma inh, Mito fusion act)
Brc1ccc(CSc2ncnc3nc[nH]c23)cc1	uPA generation inconclusive, Mito fusion act 13µM, BCR signal inh inconclusive
Cc1cc(-c2nnc(SCC(=O)Nc3nccs3)o2)no1	Gal4-VP16 FLuc inconclusive, RORgamma inh 15.8µM, BCR signal inh inconclusive
C/C(=N\NC(=O)c1nn(C)c(C)c1Br)c1ccc(NC(=O)C2CCCC2)cc1	Gal4-VP16 FLuc inconclusive, RORgamma inh 5.6µM
Cc1c(N/N=C(\C#N)C(=O)c2ccc(Cl)cc2)c(=O)n(-c2ccccc2)n1C	Gal4-VP16 FLuc 3.5µM, RORgamma inh 7.1µM, BCR signal inh inconclusive
Cc1nn(-c2cccc(C(F)(F)F)c2)c(=O)c2noc(C)c12	BCR signal inh inconclusive
CCOC(=O)C1=C(C)c2ccccc2OC1(CC)C(=O)OCC (stereo not given)	none (no result: Mito fusion act)
CC12CCC=CC1C(c1ccc(Br)cc1F)N(Cc1ccccc1)C2=O (stereo not given)	none (no result: a7 integrin act, uPA generation, Mito fusion act, BCR signal inh)
C#CC(C)OC(=O)Nc1cccc(Cl)c1 (stereo not given)	RORgamma inh inconclusive (no result: a7 integrin act, uPA generation, Mito fusion act, BCR signal inh)
COc1ccccc1C1CC(=O)Nc2cc3c(cc21)OCCO3 (stereo not given)	Gal4-VP16 FLuc 11µM, uPA generation inconclusive, BCR signal inh 23µM
O=[N+]([O-])c1cccc(-c2ccc(/C=N/NC(=S)NCc3ccco3)o2)c1	Gal4-VP16 FLuc 3.16µM, RORgamma inh 0.447µM, BCR signal inh inconclusive
COCCN1C(=S)N[C@@H](c2cccc(F)c2)C(C(=O)OC)=C1C	Gal4-VP16 FLuc 11.2µM!, RORgamma inh 3.55µM!, BCR signal inh inconclusive (no result: a7 integrin act, uPA generation)
Oc1ccc(/C(Cc2ccc3ccccc3n2)=N\Nc2ccccc2)c(O)c1	BCR signal inh inconclusive (no result: uPA generation)
N#Cc1c(-c2cccs2)cc(-c2cccnc2)nc1N	BCR signal inh inconclusive
Cc1c(NC(=O)c2nn(CC(C)C)c(=O)c3ccccc23)c(=O)n(-c2ccccc2)n1C	none (no result: Gal4-VP16 FLuc, RORgamma inh)
COCCNc1ccnc(-c2ccccc2C)n1	none (no result: a7 integrin act, uPA generation, Mito fusion act, BCR signal inh)
COc1ccc(/C=C2\N=C(SC)NC2=O)cc1	Gal4-VP16 FLuc inconclusive, RORgamma inh 12.6µM (no result: BCR signal inh)
COC(=O)c1ccccc1NC(=O)c1cc(-c2ccc(C)cc2)on1	BCR signal inh inconclusive (no result: uPA generation)
CN(C(=S)NC(=O)c1ccccc1)C1CCCCC1	a7 integrin act inconclusive, Gal4-VP16 FLuc 1.3µM, uPA generation inconclusive, RORgamma inh 1.1µM
O=C(Nc1nc(-c2ccc(Br)cc2)cs1)c1cccnc1	none
CC1(C)Cc2nc3sc4c(NCCO)ncnc4c3cc2CS1	Gal4-VP16 FLuc inconclusive, RORgamma inh 4µM
S=C(NCCN1CCOCC1)N/N=C/c1cccs1	Gal4-VP16 FLuc 4.5µM, RORgamma inh 1.3µM, BCR signal inh inconclusive
CCN(CC(=O)NC(=O)NC1CCCCC1)Cc1ccccc1	none (no result: Gal4-VP16 FLuc, RORgamma inh)
COc1ccc(C(=O)Nc2ccc(C)cn2)c(OC)c1	Gal4-VP16 FLuc 4µM, RORgamma inh 4µM, BCR signal inh inconclusive
O=C(Nc1ccccn1)c1ccc(C(=O)Nc2ccccn2)cc1	none
CN[C@]1(C)[C@H]2CC[C@@H](C2)C1(C)C	none (no result: a7 integrin act, uPA generation, Mito fusion act, BCR signal inh)
CC1=NNC(=O)/C1=C\c1cn(-c2ccccc2)nc1-c1ccc(Cl)cc1	Gal4-VP16 FLuc 3.16µM, RORgamma inh 5.01µM, BCR signal inh inconclusive
S=c1nc[nH]c2c1cnn2-c1ccccc1	Gal4-VP16 FLuc 4µM, RORgamma inh 3.5µM, BCR signal inh inconclusive
CCn1c(-c2cccnc2)n[nH]c1=S	RORgamma inh inconclusive
CC(C)(C)c1ccc(C(=O)Nc2nnc(C3=COCCO3)o2)cc1	Gal4-VP16 FLuc inconclusive, RORgamma inh 0.18µM
CCc1nn(CC(=O)NCCc2ccc(S(N)(=O)=O)cc2)c(=O)c2cc3sccc3n12	none
COc1ccc(-c2cc(C(=O)N3CCOCC3)no2)cc1	Gal4-VP16 FLuc inconclusive, RORgamma inh 10µM, BCR signal inh inconclusive
